This passage reports z-score and composite z-score results from PubChem BioAssay.

Unmarked numbers belong to inactive results.
Note: test concentration not given here.

Test system in the first test: not listed separately
Description: viability profiling in MM1S myeloma cells – cell-based, resazurin fluorescence, basal, 24 h, PK04 Diversity Set, profiling panel (AID 1174).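 Note: MM1S multiple myeloma cell line.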 The settings on record: higher = more signal, called active from +8 up or from −8 down.
`CCOC(=O)NN=C1C[C@@H](O)[C@@H](O)[C@@H]2[C@@H]3C(=O)N(c4ccc(F)cc4F)C(=O)[C@@H]3CC[C@H]12`: the z-score is 1.44.
As to `O=C1[C@H]2[C@H]3[C@H](O)[C@H](O)CC(=NO[C@@H]4O[C@H](CO)[C@@H](O)[C@H](O)[C@H]4O)[C@H]3CC[C@H]2C(=O)N1C[C@@H]1CCCO1`, the z-score is -1.45.
Take `CCOC(=O)[C@H](Cc1ccccc1)NC(=O)CCC1CC(OC(=O)NCCc2ccc(F)cc2)CC2(CCCC(COC(=O)NCCC(C)C)O2)O1` (stereo partly specified): the z-score is 0.129.
Turning to `CO[C@H]1COC(=O)[C@H](C)COC(=O)[C@@H](OCc2ccccc2)C=C[C@@H]1C`, the z-score was -0.114.
`O=C1[C@H]2[C@H]3[C@H](O)[C@H](O)CC(=NOC[C@@H](O)COCc4ccco4)[C@@H]3CC[C@H]2C(=O)N1Cc1ccccc1`: the z-score was -0.737.
For the compound `CC(C)=CCCC(C)=CCON=C1C[C@@H](O)[C@@H](O)[C@@H]2[C@@H]3C(=O)N(Cc4ccc5c(c4)OCO5)C(=O)[C@@H]3CC[C@H]12`, the z-score is -0.503.
Take `COC(=O)[C@H](C)NC(=O)CC=C[C@@H](C)[C@@H]1C=C[C@H](O)[C@@H](CO)O1`: the z-score is -0.543.
For the compound `COc1ccc(COC(=O)NN=C2C[C@@H](O)[C@@H](O)[C@@H]3[C@@H]4C(=O)N(C[C@@H]5CCCO5)C(=O)[C@@H]4CC[C@@H]23)cc1`, the z-score was 0.075.

In another test the target is Dihydroorotate dehydrogenase (quinone), mitochondrial (Plasmodium falciparum (isolate 3D7)) (UniProt Q08210). The test is described as follows: inhibition of P. falciparum DHODH – biochemical, C-terminal His tag, absorbance 600 nm, primary screen (AID 1175).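 Note: recombinant parasite enzyme with a five histidine tag at its C terminus.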 The conditions noted are these: PfDHODH enzyme, DCIP absorbance 600 nm; higher = more signal, called active from +8 up or from −8 down.
Chain of Dihydroorotate dehydrogenase (quinone), mitochondrial (Plasmodium falciparum (isolate 3D7)) (Q08210 whole entry, looked up): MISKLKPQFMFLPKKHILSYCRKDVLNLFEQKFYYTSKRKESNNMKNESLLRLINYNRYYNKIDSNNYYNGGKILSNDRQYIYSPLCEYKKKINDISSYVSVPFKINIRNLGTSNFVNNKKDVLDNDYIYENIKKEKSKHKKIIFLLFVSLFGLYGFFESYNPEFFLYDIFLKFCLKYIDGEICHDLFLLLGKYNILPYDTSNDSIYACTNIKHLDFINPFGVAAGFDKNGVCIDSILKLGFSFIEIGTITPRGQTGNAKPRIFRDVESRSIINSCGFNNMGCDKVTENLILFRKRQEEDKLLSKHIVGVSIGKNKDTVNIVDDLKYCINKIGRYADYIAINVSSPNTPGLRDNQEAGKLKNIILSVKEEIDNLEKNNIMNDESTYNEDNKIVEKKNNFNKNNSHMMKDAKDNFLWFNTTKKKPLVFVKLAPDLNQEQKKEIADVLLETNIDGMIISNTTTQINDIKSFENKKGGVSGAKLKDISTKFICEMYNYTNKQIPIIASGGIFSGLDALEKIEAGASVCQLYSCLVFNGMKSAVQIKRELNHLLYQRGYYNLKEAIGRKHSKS
In the case of `COC(=O)[C@H](C)NC(=O)CCC1CC(OC(=O)NCc2cccc3ccccc23)CC2(CCCC(COC(=O)NCc3ccccc3)O2)O1` (stereo partly specified), the composite z-score was 0.0095.
As to `O=C1CCCC=C1C(O)C1CCCCC1` (stereo unspecified), the composite z-score is -1.76.
On to `COc1ccc(COC(=O)NN=C2C[C@@H](O)[C@@H](O)[C@@H]3[C@@H]4C(=O)N(Cc5ccccc5)C(=O)[C@@H]4CC[C@@H]23)cc1`, for which the composite z-score is 0.207.
Regarding `CO[C@H]1COC(=O)CC=C[C@H](C)[C@H](OC)COC(=O)[C@@H](C)NC(=O)CC=C[C@@H]1C`, the composite z-score was -0.498.
On the same count and under the same terms, for `CC(C)CON=C1[C@H]2CCn3c(=O)n(C)c(=O)n3[C@H]2[C@H](O)[C@@H]2O[C@H]12` the value was -0.764; for `CCOC(=O)CCN1C(=O)[C@H]2[C@H]3[C@H](O)[C@H](O)CC(=NOCC=C(C)CCC=C(C)C)[C@@H]3CC[C@H]2C1=O`, 0.69.
Still for that read-out and setting: next, `CC[C@@H](c1ccccc1)n1c(=O)n2n(c1=O)[C@H]1[C@H](O)[C@@H]3O[C@@H]3C(=NOCc3ccccc3)[C@H]1CC2`: 0.149.
In the case of `CC(CCN1CCCc2nc(C)c(C)cc21)=NO[C@@H](C)c1cn([C@H](CO)Cc2ccccc2)nn1`, the composite z-score is -1.1.
On the same count and under the same terms, next, `COC(=O)[C@H](C)NC(=O)CCC1CC(OC(=O)NCCc2ccc(F)cc2)CC2(CCCC(COC(=O)NCC3CCCCC3)O2)O1` (stereo partly specified): -2.53; `CCOC(=O)[C@H](Cc1ccccc1)NC(=O)CCC1CC(OC(=O)NCc2ccc3c(c2)OCO3)CC2(CCCC(COC(=O)NCCCN3CCCC3=O)O2)O1` (stereo partly specified): -0.59.
With `CC(CCC(=O)OC[C@H]1O[C@H](C#Cc2ccccc2)C=C[C@@H]1Oc1ccc(C)cc1)=NOC[C@@H](C)[C@H](OCc1ccccc1)C(C)C`, the composite z-score was 0.615.
Turning to `CCN1C(=O)[C@H]2[C@H]3[C@H](O)[C@H](O)CC(=NOC[C@@H](O)[C@H]4O[C@@H]5OC(C)(C)O[C@@H]5[C@H]4O)[C@@H]3CC[C@H]2C1=O`, the composite z-score is -0.898.
As to `CC(C)CON=C1C[C@@H](O)[C@@H](O)[C@@H]2[C@@H]3C(=O)N(Cc4ccc5c(c4)OCO5)C(=O)[C@@H]3CC[C@@H]12`, the composite z-score is 0.0312.
Turning to `C=CC[C@@H]1C=C[C@H](ON=C2C[C@@H](O)[C@@H](O)[C@@H]3[C@@H]4C(=O)N(CC)C(=O)[C@@H]4CC[C@@H]23)[C@@H](CO)O1`, the composite z-score was -2.18.
With `CO[C@H]1COC(=O)CCC[C@H](C)[C@H](OC)COC(=O)CC=C[C@@H]1C`, the composite z-score is -1.04.
Regarding `COc1ccc2c(c1)O[C@@H](c1cccc(C(F)(F)F)c1)[C@H](O)C2=O`, the composite z-score is -0.445.
Take `CC(CCN1CCCc2nc(C)c(C)cc21)=NOC[C@@H](O)COCc1ccco1`: the composite z-score was -0.697.
Still for that read-out and setting: next, `CCN1C(=O)[C@H]2[C@H]3[C@H](O)[C@H](O)CC(=NO[C@@H]4O[C@H](CO)[C@@H](O)[C@H](O)[C@H]4O)[C@H]3CC[C@H]2C1=O`: -0.707.
